High-throughput results (PubChem)
This is a sample that favours compounds with a hit; in the whole collection about 2.7% have one here.
rTrxR1 inhibitor: rat TrxR1 inhibition; O89049; recombinant rTrxR1, NADPH fluorescence consumption, selenite substrate; Potency, µM (series often up to 114 µM), usual class: inhibitors; 390,000 tested, 1% active; AID 588453; further: nearly all actives have a fitted effect of over 65% in size
Target sequence (O89049 whole entry, looked up): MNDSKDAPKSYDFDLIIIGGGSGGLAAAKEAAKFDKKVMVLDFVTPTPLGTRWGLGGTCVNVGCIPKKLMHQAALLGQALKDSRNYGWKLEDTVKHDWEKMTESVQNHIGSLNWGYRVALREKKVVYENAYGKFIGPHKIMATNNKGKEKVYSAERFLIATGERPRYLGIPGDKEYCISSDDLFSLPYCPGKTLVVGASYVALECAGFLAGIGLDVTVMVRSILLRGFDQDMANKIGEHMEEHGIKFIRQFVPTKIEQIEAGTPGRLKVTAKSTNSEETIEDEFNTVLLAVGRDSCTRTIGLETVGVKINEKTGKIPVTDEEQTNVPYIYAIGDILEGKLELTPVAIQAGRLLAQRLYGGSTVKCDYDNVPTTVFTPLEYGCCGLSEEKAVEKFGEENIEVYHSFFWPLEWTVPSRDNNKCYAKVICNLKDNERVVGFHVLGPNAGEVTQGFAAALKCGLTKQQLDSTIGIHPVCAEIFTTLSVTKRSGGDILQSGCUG
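Rat TrxR1 (90 nM in the dispensed reagent) was pre-reduced with 400 uM NADPH for 5 min at room temperature, then incubated with compound for 15 min. After 400 uM selenite was added, NADPH fluorescence (Ex 340/Em 450 nm) was followed for 8 min.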
TrxR1 substrate: rat thioredoxin reductase 1 substrate activity | O89049 | purified TrxR1 substrate turnover, NADPH consumption readout | Potency, µM (top dose mostly 114 µM) | 390,000 tested, 0.01% active; further: nearly all actives have a fitted effect of over 50% in size
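Rat TrxR1, dispensed at 90 nM, was prereduced with 400 uM NADPH (final) for 5 min at ~22 deg C, then incubated with compound 15 min before 400 uM selenite. A first-read NADPH fluorescence drop versus no-compound background flagged substrates.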
GLP-1R agonist: agonists of human GLP-1 receptor | P43220 | HEK293 GLP-1R CRE-luciferase, luminescence, 4-6 h; cells express a hypersensitive GLP-1R form | Potency, µM (doses to about 45.6 µM), actives largely listed as activators | 380,000 tested, 0.007% active | AID 624172
mIDH1 inhibitor: blocks human mutant IDH1 R132H enzyme. O75874. IDH1-R132H enzyme, NADPH consumption, diaphorase/resazurin fluorescence. Potency, µM (highest dose often 76.6 µM), actives largely listed as inhibitors. 390,000 tested, 0.093% active; further: nearly all actives have a fitted effect of over 65% in size
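IDH1-R132H (0.5 ug/mL dispensed) in pH 7.5 Tris buffer was preincubated 30 min with compound, then given a substrate mix of 0.016 mM NADPH and 2 mM alpha-KG for 80 min at room temperature; remaining NADPH was read by diaphorase/resazurin fluorescence.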
GLP-1R inv ag: inverse agonists of human GLP-1 receptor; HEK293 GLP-1R CRE-luciferase, luminescence, 24 h; GLP-1R form is constitutively active; Potency, µM (doses to about 38.3 µM), most hits filed as inhibitors; 410,000 tested, 1.6% active; further: nearly all actives have a fitted effect of over 55% in size
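Inverse agonists were sought by their lowering of basal cAMP reporter luciferase output in HEK293 cells stably carrying constitutively active human GLP-1R, after 24 h compound treatment.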
HEK293 tox: cytotoxicity counter-screen for GLP-1 receptor inverse agonists; HEK293 cAMP-luciferase reporter cells, luminescence, 24 h; Potency, µM (titrated, usually from 38.3 µM), hits mostly inhibitors; 410,000 tested, 0.13% active; AID 624418;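 further: loss of luciferase light is scored as toxicity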
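Quantitative HTS format, 1536 wells, 200 cells/uL seeded. Compounds: 23 nL, 24 h, 37 °C. Detection: luciferase reagent, luminescence at 12 min RT; decreased signal taken as cytotoxic.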
Each line names hits and unclear results; the compound was inactive in the other large screens. The call rests on the fitted dose curve; in most records, active means well fitted curve in the direction sought with a large enough effect; inconclusive means small, poorly fitted or top-dose-only effect, or another doubt; inactive means no such curve, though single readings can be large; an effect the other way counts as inactive or inconclusive.

Fc1ccc(NC(=S)Nc2cc(-c3ccccc3)[nH]n2)cc1Cl	GLP-1R inv ag inconclusive, HEK293 tox 12.6µM
CCc1ccc(Oc2nnnn2-c2ccc(C(N)=O)cc2)cc1	none
O=C(NCc1ccccc1Cl)c1ccc(NC(=O)c2nsc3ccccc23)cc1	none (no result: GLP-1R agonist)
O=c1[nH]c2cc3c(cc2cc1CN(Cc1ccccc1)Cc1nnnn1Cc1ccco1)OCCO3	rTrxR1 inhibitor 18µM
O=[N+]([O-])c1ccccc1SNc1ccccc1	GLP-1R inv ag inconclusive (no result: rTrxR1 inhibitor, TrxR1 substrate)
CC1CCN(C(=O)Nc2ccc3nc(-c4ccco4)c(-c4ccco4)nc3c2)CC1	rTrxR1 inhibitor 4µM (no result: GLP-1R agonist, mIDH1 inhibitor, GLP-1R inv ag, HEK293 tox)
CCSc1ncc(Cl)c(C(=O)N(Cc2ccc(N(C)C)cc2)Cc2ccco2)n1	GLP-1R inv ag inconclusive (no result: GLP-1R agonist, mIDH1 inhibitor)
CNc1ccc(Br)cc(C(=O)/C=C/c2cccc(Cl)c2Cl)c1=O	rTrxR1 inhibitor 11µM, GLP-1R inv ag inconclusive
CCC(CC)NC(=O)c1oc2ccccc2c1COc1ccccc1	GLP-1R inv ag inconclusive
O=C(Nc1ccc(F)cc1)c1sccc1SCc1cccc(C(F)(F)F)c1	none
Cc1ccc(-c2nnc(SCCC(=O)Nc3ccccc3)n2C)cc1	none (no result: GLP-1R agonist, mIDH1 inhibitor, GLP-1R inv ag, HEK293 tox)
Cc1ccc(C)c(NC(=O)C2(C)CC3c4ccccc4C2c2ccccc23)c1 (configuration not stated)	none
O=C(CCl)N(c1ccccc1)c1c[nH]c2ccccc12	rTrxR1 inhibitor 2.24µM, HEK293 tox inconclusive
COc1ccccc1-c1sc2cc3c(cc2c1-c1ccc(OCCN2CCCCC2)cc1)OCO3	GLP-1R inv ag 13µM, HEK293 tox inconclusive
Cc1cc(SCC(=O)NCC(c2cccs2)N2CCOCC2)c(C)cc1Br (configuration not stated)	GLP-1R inv ag 11.2µM
COc1ccc(CN2CCN(S(=O)(=O)c3ccc(NC(C)=O)cc3)CC2)cc1OC	none
Cc1cccc(N2C(=O)C(Cl)=C(Nc3c(C)n(C)n(-c4ccccc4)c3=O)C2=O)c1C	rTrxR1 inhibitor 22µM
CCCn1c(=O)c2sccc2n2c(CCCC(=O)NCCc3ccc(Cl)cc3)nnc12	none (no result: GLP-1R agonist)
O=[N+]([O-])c1ccc(SNc2ccccc2)c([N+](=O)[O-])c1	GLP-1R inv ag 11µM, HEK293 tox inconclusive
CCOC(=O)C1=C(Cc2ccc(F)cc2)C(=O)c2ccccc2C1=O	rTrxR1 inhibitor 6.31µM, HEK293 tox inconclusive
Cc1ccc2nc(N3C(=O)CNC3=S)sc2c1	GLP-1R inv ag inconclusive, HEK293 tox inconclusive
CCOC(=O)/C=C/C(=O)OCC(=O)Nc1c(Cl)cccc1Cl	rTrxR1 inhibitor 50.1µM
CCCC(=O)NC(Nc1c(C)n(C)n(-c2ccccc2)c1=O)C(Cl)(Cl)Cl (configuration not stated)	none
S=C(Nc1ccc(N2CCOCC2)cc1)Nc1ccc2nc(-c3ccco3)c(-c3ccco3)nc2c1	rTrxR1 inhibitor 2.5µM
COc1ccc(/C=N/NC(=O)Cc2csc(Nc3cccc(C(F)(F)F)c3)n2)cc1C	GLP-1R inv ag 7.94µM, HEK293 tox inconclusive
O=C(CSc1nnnn1-c1ccccc1)Nc1ccccc1	none
Cc1cccc(C)c1Nc1sc(C(=O)c2ccccc2)c(N)c1C(=O)Nc1ccc(F)cc1	GLP-1R inv ag 11µM (no result: GLP-1R agonist)
Cc1ccc(Cl)cc1N1CCN(C(=O)CSc2nnc3n2C(C)(C)Cc2ccccc2-3)CC1	GLP-1R inv ag 3.98µM
CCOC(=O)/C=C1/SCC(=O)N1Cc1ccc(Br)cc1	GLP-1R inv ag 5.6µM
Cc1ccc(/C=C/c2onc(C)c2S(=O)(=O)N2CCC(C(=O)Nc3cccc(C#N)c3)CC2)cc1	none
CCCN(CCC)Cc1c(C(=O)N/N=C/C(C)=C\c2ccccc2)nnn1-c1nonc1N	GLP-1R inv ag 2.82µM
O=C(CCNc1cccc(F)c1)c1cc2ccccc2o1	rTrxR1 inhibitor 7.94µM, GLP-1R inv ag inconclusive
CCOc1ccc(NC(=O)CN(C)C(=O)c2cn(-c3ccc(F)cc3)nc2-c2cccc(OC)c2)cc1OCC	GLP-1R inv ag 4.5µM
Clc1cccc(Cl)c1CNc1ccc(N2CCCC2)cc1	rTrxR1 inhibitor 3.5µM, HEK293 tox inconclusive
C#CCOCCOCCOCCNc1nc(N2CCN(C(=O)Cn3cc(CCCCN)nn3)CC2)nc(N2CCN(C(=O)[C@H]([C@@H](C)CC)n3cc(CCCN=C(N)N)nn3)CC2)n1	none
COc1cc(C=C2C(=O)c3ccccc3C2=O)ccc1O	none
O=C(CCN1C(=O)c2ccccc2Sc2ncccc21)Nc1ccc(F)cc1	rTrxR1 inhibitor 7.08µM (no result: GLP-1R agonist)
O=C(Nc1ccc(F)cc1F)c1sccc1SCc1cccc(C(F)(F)F)c1	GLP-1R inv ag 10µM
CCn1nc(NS(=O)(=O)c2ccccc2)c2cc3cccc(C)c3nc21	none
C#CCOCCOCCOCCNc1nc(N2CCN(C(=O)Cn3cc(CCCN=C(N)N)nn3)CC2)nc(N2CCN(C(=O)[C@H]([C@@H](C)O)n3cc(CCCCN)nn3)CC2)n1	rTrxR1 inhibitor 71µM
CCC(CC)C(=O)N1N=C(c2ccc(NS(C)(=O)=O)cc2)CC1c1ccccc1 (configuration not stated)	rTrxR1 inhibitor inconclusive, GLP-1R inv ag inconclusive
CC1CC(C)(C)Nc2ccc(N=O)cc21 (configuration not stated)	rTrxR1 inhibitor 0.89µM, GLP-1R inv ag inconclusive, HEK293 tox inconclusive
Clc1ccc2c(c1)-c1ccccc1C1=NCCN12	GLP-1R inv ag 4µM, HEK293 tox inconclusive (no result: rTrxR1 inhibitor, TrxR1 substrate)
O=C(COc1cccc(C(F)(F)F)c1)Nc1ccccc1N1CCCCC1	none
CCOC(=O)c1cc(-c2ccccc2)n(-c2cccc(C(=O)Nc3ccc(OCC)cc3)c2)c1C	GLP-1R inv ag 5µM (no result: GLP-1R agonist)
Cc1ccc(S(=O)(=O)NC(CC(C)C)C(=O)NCC(c2ccco2)N2CCCCC2)cc1 (configuration not stated)	GLP-1R inv ag 4.47µM
O=C(CSc1nc2ccccc2o1)Nc1nc2ccccc2s1	none
CC(NCC(=O)NC(=O)NC1CCCC1)c1ccc(Cl)cc1Cl (configuration not stated)	GLP-1R inv ag 10µM
CN(C)CCCN(Cc1ccccc1)C(=S)Nc1ccc(SC(F)F)cc1	GLP-1R inv ag 11.2µM
O=c1c2sc3ccccc3c2n(Cc2cccc(Cl)c2)c(=O)n1Cc1ccc(F)cc1	none (no result: GLP-1R agonist)
